# Laboratory results reported in PubChem BioAssay (NCI).
# The panel holds about 83,000 compounds, 20% with a hit somewhere; the sample as a whole holds those more often.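 Results are percent growth after 48 hours of single-concentration exposure. 100 means growth as in untreated cells, lower positive values show inhibition; negative values down to -100 show cell death.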 Values without a mark were called inactive. The source made the active and inactive calls.
# Test system: BT-549 breast
# Assay: NCI-60 one-dose screen, 48 h (100 = growth as untreated, 0 = no growth, -100 = all killed)
# Settings: 10 µM unless noted
# Procedure: Growth inhibition of the BT-549 human tumor cell line is measured as a screen for anti-cancer activity. Cells are grown in 96 well plates and exposed to the test compound for 48 hours. Compounds are tested at a single concentration, which is 10^-5 M for most compounds. The reported endpoint is percent growth (GI% or GIPRCNT), where numbers from 0 - 100% represent growth inhibition, and numbers from -100% - 0 represent cell death. For example, a value of 40 represents 60% growth inhibition. A value of 0 means no net growth occurred over the course of the experiment. A value of -40 indicates 40% of cells at the beginning of the experiment died by the end of the experiment. A value of -100 means all cells are dead at the end of the experiment.
# NCI-60 Human Tumor Cell Lines Screen was performed using the standard one-dose NCI protocol, which is described in more detail at https://dtp.cancer.gov/discovery_development/nci-60/default.htm.
# Compounds with GIPRCNT values below 10 were considered active. Activity score was based on GIPRCNT using the following formula: […]
# Score is 0 for GIPRCNT values of 100 or above, 50 for GIPRCNT values of 0, and 100 for GIPRCNT values of -100.
row,SMILES,growth
1,CC1=C(C(=O)OC(C)C)C(c2cccc(O)c2)NC(=S)N1 (stereo not given),127%
2,CCOC(=O)C1=C(N)N(c2ccccc2)C2=C(C(=O)CC(C)(C)C2)C1c1ccc([N+](=O)[O-])cc1 (stereo not given),102%
3,O=C(c1ccccc1)c1ccc2nc(-c3ccc(F)cc3)[nH]c2c1,40.1%
4,Cn1cc(-c2cc3nc(-c4c[nH]c5ccc(Br)cc45)cc(N)n3n2)c2ccccc21,-63.6% (active)
5,O=C(O)c1ccc(-c2ccc(/C=N/NC(=O)c3[nH]c4ccc(Br)cc4c3-c3ccccc3)o2)cc1,-7.86% (active)
6,CNC(=O)c1cccc(NC(=O)c2ccc3c(c2)nnn3/C(C#N)=C/c2ccccn2)c1,-98.7% (active)
7,Cc1cccc(Nc2nc3ccccc3nc2/C=C/c2ccc(F)cc2)c1,99.2%
8,COc1ccc(-c2ccc(SCC(=O)NCCc3ccc(S(N)(=O)=O)cc3)nn2)cc1,60.5%
9,Cn1cc(-c2cc(N)n3nc(-c4c[nH]c5ccccc45)cc3n2)c2cccnc21,71.8%
10,NS(=O)(=O)c1ccc(CCNC(=O)CSc2ccc(-c3ccc(Br)cc3)nn2)cc1,39.5%
11,Cc1cc(=O)oc2cc(OCCCCOc3ccc(/C=C/C(=O)Nc4ccccc4N)cc3)ccc12,-23.9% (active)
12,O=C(COc1ccc2c(c1)CCCC(=O)N2)NCc1ccccc1,104%
13,Cn1cc(-c2cc(N)n3nc(-c4cn(C)c5ccccc45)cc3n2)c2cc(Br)ccc21,38%
14,COc1cc(-c2nc3ccc(C)cc3[nH]2)ccc1OCc1nnc(-c2ccc(Br)cc2)o1,23.8%
15,N#Cc1ccc(C(=O)Nn2c(N)cc3ccccc3c2=O)cc1,85.4%
16,Cc1c(C(=O)NNC(=O)c2ccc(Cl)cc2)nnn1-c1ccc(Br)cc1,96.5%
17,CC(C)CSc1nc(NCCc2c[nH]c3ccccc23)c(C#N)c(-c2ccc(F)cc2)n1,72.1%
18,Cc1ccc2c(c1)nc(-c1ccccc1)n2CC(=O)N=Nc1c(O)[nH]c2ccc(Br)cc12,-72.1% (active)
19,O=C(COc1ccc(NC(=O)Nc2ccc(Cl)c(Cl)c2)cc1)N=Nc1c(O)[nH]c2ccc(Cl)cc12,-71.7% (active)
20,O=C(c1ccc(OCCN2CCOCC2)cc1)C1[C@H](c2ccc(Cl)cc2)[C@@H](c2ccccc2)NC12C(=O)Nc1ccc(Cl)cc12 (stereo not given in full),57.1%

row,SMILES,growth
1,C#CCOc1cc(N(CC)CC)ccc1C(C(=O)NC(C)(C)C)N(C(=O)C1CCc2cc(F)ccc2O1)c1ccccc1Br (stereo not given),63.7%
2,COc1ccc(/C=N/NC(=O)Cn2nc(Cc3ccc(OC)cc3)c3onc(C)c3c2=O)cc1,36.9%
3,Cc1ccc(S(=O)(=O)c2nc(S(=O)(=O)c3ccc(C)cc3)c(N3CCN(C)CC3)s2)cc1,43.4%
4,COc1cc(CNC(=O)/C=C/c2ccc3c(c2)OCO3)ccc1OCc1cn(-c2cccc(C(F)(F)F)c2)nn1,-10.7% (active)
5,CCCCCCn1c(O)c(N=Nc2nc(-c3cc4ccccc4oc3=O)cs2)c2ccccc21,-20.5% (active)
6,Cn1cc(-c2cc3nc(-c4c[nH]c5ccc(Cl)cc45)cc(N)n3n2)c2ccccc21,-74% (active)
7,CCCCc1c(Nn2cnnn2)no[n+]1[O-],49.4%
8,CCN(CC)CCOc1ccc(Nc2ncc3cc(-c4ccc(O)c(C#N)c4)c(=O)n(C)c3n2)cc1,112%
9,COc1ccc(NC(=O)c2sc3nc(C(C)C)ccc3c2N)cc1,88.5%
10,COc1ccc(Cc2nn(CC(=O)N/N=C/c3ccc(F)cc3)c(=O)c3c(C)noc23)cc1,43.2%
11,O=C(CSc1nc2ccccc2c(=O)[nH]1)NCCN1CCCCC1,104%
12,CCN(CC)c1ccc(/C=N/Nc2nc(-c3ccc(C)cc3)cs2)c(O)c1,71.9%
13,COc1ccc(NC(=O)Cn2c3c(sc2=O)[C@H]2[C@@H](O)[C@@H](O)[C@H](O)[C@@H]2CS3)cc1,110%
14,O=c1[nH]n(C(=S)N/N=C/c2ccccc2Cl)c(=O)c2ccccc12,-57.5% (active)
15,CCCCn1c(O)c(N=Nc2nc(-c3cc4ccccc4oc3=O)cs2)c2cc(Br)ccc21,132%
16,CC(C)c1sc(NC(=O)c2cc(NC(=O)c3cc(NC(=O)c4cscn4)cn3C)cn2C)nc1C(=O)NCCCN(C)C,-7.36% (active)
17,CCN(CC)c1ccc(/C=N/Nc2nc(-c3ccc(Br)cc3)cs2)c(O)c1,37.4%
18,N#Cc1c(-c2cccc(Cl)c2Cl)cc(-c2c[nH]c3ccccc23)[nH]c1=O,24.3%
19,CCOC(=O)c1ccc(Nc2nc(NN)nc(-c3ccc(F)cc3)c2C#N)cc1,111%
20,OCC1(CCCc2ccccc2)CCCN(c2nccc3ccccc23)C1 (stereo not given),-3.12% (active)
